# In PubChem BioAssay (EPA / NIEHS):
# Results filed as inconclusive are left out. The source made the active and inactive calls. How the source made its calls, unless noted: active means hit-call score of the fitted dose curve at least 0.9, where 1 is the maximum; inactive means score below 0.9.
# Tests used:
# [1] = read-out: Monokine induced gamma interferon (MIG), CXCL9 (gene 4283); test: BSK_SAg_MIG: BioMAP Diversity Plus: SAg Assay for Monokine induced gamma interferon (MIG) Biomarker Activity (AID 2283092); conditions: primary human HUVEC with PBMC; actives raise or lower the signal
# Procedure, shortened: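 HUVEC plus human PBMC co-culture, chemicals dosed and MIG (CXCL9) quantified by ELISA at 24 h. Bidirectional curve fitting against DMSO as negative control and baseline, so both gain and loss of signal count as activity.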
# [2] = BSK_SAg_PBMCCytotoxicity: PBMC Cytotoxicity Assessment in the BioMAP Diversity Plus: SAg Assay (AID 2283093); conditions: primary human HUVEC with PBMC;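 further: fitted both ways against DMSO so a hit may be loss or gain of signal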;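 on AC50: PBMC superantigen activated with SEB plus TSST-1 one hour after compound addition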
# Procedure, shortened: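 PBMC viability by Alamar Blue reduction, fluorescence read at 546/580 nm after 6 h dye exposure. Cells were dosed 1 h before SEB plus TSST-1 activation (20 ng/mL final each), then held 90 h; endothelial/PBMC human co-culture.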
# [3] = read-out: Interleukin-8 (IL8), CXCL8 (gene 3576); test: BSK_SAg_IL8: BioMAP Diversity Plus: SAg Assay for Interleukin-8 (IL8) Biomarker Activity (AID 2283094); conditions: primary human HUVEC with PBMC; actives raise or lower the signal
# Procedure, shortened: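 Chemicals were dosed onto a human endothelial–PBMC co-culture, and IL-8 was quantified by ELISA after 24 h. Both increases and decreases were fitted relative to DMSO.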
# [4] = BSK_SAg_Proliferation: Cell Proliferation Assessment in the BioMAP Diversity Plus: SAg Assay (AID 2283095); conditions: primary human HUVEC with PBMC;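 further: relative cell number as total protein by SRB absorbance in sub-confluent culture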
# Procedure, shortened: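 Absorbance of sulforhodamine B at 560 nm reports total protein in a human vascular endothelial/PBMC co-culture after 96 h chemical exposure. Gain or loss of signal is fitted in both directions against DMSO.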
# [5] = BSK_SAg_SRB: Viability Assessment in the BioMAP Diversity Plus: SAg Assay (AID 2283096); conditions: primary human HUVEC with PBMC;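 further: cells read one day after compound addition; hits may be either gain or loss of signal compared with DMSO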
# Procedure, shortened: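 Compounds were added to a human vascular co-culture of umbilical vein endothelium and PBMC. After 24 h, parallel cultures were fixed with 10% TCA, stained with 0.1% sulforhodamine B and read at 560 nm. Gain or loss of signal was fitted relative to DMSO.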
# [6] = target: human CYP2A6, CYP2A6 (gene 1548) (UniProt P11509); test: NVS_ADME_hCYP2A6: NovaScreen (NVS) CYP450-related Enzyme Activity (ADME) Assay for human CYP2A6 (AID 2283099; active means hit-call score of the fitted dose curve at least 0.9, where 1 is the maximum)
# human CYP2A6, CYP2A6 (gene 1548), sequence (P11509 whole entry, looked up): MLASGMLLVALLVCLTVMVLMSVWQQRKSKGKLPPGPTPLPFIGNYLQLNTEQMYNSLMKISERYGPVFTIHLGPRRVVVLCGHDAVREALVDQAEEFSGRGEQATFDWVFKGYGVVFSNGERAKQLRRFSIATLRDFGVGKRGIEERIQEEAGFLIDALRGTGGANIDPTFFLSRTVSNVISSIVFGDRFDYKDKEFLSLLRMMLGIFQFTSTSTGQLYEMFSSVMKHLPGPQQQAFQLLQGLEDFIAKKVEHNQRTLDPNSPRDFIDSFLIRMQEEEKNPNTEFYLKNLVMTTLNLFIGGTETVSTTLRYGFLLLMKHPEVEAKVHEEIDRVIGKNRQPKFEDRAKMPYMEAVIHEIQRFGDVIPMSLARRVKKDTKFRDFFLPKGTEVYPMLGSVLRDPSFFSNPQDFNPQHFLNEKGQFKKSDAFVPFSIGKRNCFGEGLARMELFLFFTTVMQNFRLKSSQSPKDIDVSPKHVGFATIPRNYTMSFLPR
# Procedure, shortened: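 Fluorescent substrate turnover by recombinant CYP2A6 (insect cell source), 0.5 h read. Screen: 10 uM, duplicate; threshold hits (e.g. 30% inhibition) → singleton concentration-response, top 20 uM. Positive and negative controls on every plate.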
# [7] = target: human CYP2B6, CYP2B6 (gene 1555) (UniProt P20813); test: NVS_ADME_hCYP2B6: NovaScreen (NVS) CYP450-related Enzyme Activity (ADME) Assay for human CYP2B6 (AID 2283101; active means hit-call score of the fitted dose curve at least 0.9, where 1 is the maximum)
# human CYP2B6, CYP2B6 (gene 1555), sequence (P20813 whole entry, looked up): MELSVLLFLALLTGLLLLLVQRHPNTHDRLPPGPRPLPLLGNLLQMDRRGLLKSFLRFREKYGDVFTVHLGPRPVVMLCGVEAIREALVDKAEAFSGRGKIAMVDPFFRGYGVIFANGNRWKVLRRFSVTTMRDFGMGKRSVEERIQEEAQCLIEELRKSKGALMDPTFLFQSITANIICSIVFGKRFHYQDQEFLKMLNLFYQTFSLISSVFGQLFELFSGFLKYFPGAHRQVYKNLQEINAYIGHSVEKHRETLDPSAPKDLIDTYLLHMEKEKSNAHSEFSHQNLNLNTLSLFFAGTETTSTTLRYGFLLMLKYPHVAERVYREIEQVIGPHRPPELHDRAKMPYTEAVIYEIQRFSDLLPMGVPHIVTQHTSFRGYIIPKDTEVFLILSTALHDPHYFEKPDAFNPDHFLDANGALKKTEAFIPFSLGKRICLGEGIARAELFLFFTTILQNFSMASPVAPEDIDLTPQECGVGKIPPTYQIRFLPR
# Procedure, shortened: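 Recombinant human CYP2B6 with fluorogenic substrate, read by fluorescence intensity 1 h after dosing. Primary screen in duplicate at 10 uM, actives followed in concentration series; signal loss relative to acetonitrile control.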
# [8] = target: human CYP1A2, CYP1A2 (gene 1544) (UniProt P05177); test: NVS_ADME_hCYP1A2: NovaScreen (NVS) CYP450-related Enzyme Activity (ADME) Assay for human CYP1A2 (AID 2283102; active means hit-call score of the fitted dose curve at least 0.9, where 1 is the maximum;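 on AC50: potency for inhibition since loss of fluorescence marks reduced CYP1A2 activity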)
# human CYP1A2, CYP1A2 (gene 1544), sequence (P05177 whole entry, looked up): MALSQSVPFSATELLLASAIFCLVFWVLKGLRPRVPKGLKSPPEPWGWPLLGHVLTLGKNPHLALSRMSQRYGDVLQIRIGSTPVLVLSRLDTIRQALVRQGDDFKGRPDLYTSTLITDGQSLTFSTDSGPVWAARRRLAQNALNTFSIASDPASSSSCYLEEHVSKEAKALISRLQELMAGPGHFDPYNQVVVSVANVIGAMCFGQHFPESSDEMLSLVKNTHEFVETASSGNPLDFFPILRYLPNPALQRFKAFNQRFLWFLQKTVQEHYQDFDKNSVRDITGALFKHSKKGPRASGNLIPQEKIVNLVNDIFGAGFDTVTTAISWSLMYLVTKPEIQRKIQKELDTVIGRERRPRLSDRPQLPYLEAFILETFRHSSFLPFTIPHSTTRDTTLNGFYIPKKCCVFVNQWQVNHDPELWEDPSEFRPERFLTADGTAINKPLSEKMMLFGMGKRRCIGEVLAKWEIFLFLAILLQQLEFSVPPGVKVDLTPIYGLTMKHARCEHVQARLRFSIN
# Procedure, shortened: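 rec. hCYP1A2 (insect cells), cell-free; fluorogenic substrate; 0.5 h; FI read. Baseline = acetonitrile; signal loss = inhibition. 10 uM duplicate primary → conc. series for actives.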
# [9] = target: human AKT serine/threonine Kinase 1 (AKT1), AKT1 (gene 207) (UniProt P31749); test: NVS_ENZ_hAKT1: NovaScreen (NVS) Enzymatic Assay for human AKT serine/threonine Kinase 1 (AKT1) (AID 2283138; active means hit-call score of the fitted dose curve at least 0.9, where 1 is the maximum)
# human AKT serine/threonine Kinase 1 (AKT1), AKT1 (gene 207), sequence (P31749 whole entry, looked up): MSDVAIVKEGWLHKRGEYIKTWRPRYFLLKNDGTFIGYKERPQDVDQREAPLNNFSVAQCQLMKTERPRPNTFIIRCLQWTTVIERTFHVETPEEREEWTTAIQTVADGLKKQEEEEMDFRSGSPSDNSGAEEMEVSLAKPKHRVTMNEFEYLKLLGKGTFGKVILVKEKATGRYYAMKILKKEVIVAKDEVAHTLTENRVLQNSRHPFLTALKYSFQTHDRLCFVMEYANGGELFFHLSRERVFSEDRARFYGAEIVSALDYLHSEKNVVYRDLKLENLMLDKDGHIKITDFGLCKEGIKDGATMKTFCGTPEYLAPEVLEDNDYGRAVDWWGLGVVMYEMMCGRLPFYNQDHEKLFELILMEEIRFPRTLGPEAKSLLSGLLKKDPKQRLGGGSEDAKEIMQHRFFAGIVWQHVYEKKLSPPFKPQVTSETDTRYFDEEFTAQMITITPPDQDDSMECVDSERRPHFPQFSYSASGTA
# Procedure, shortened: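 Compounds were first tested in duplicate at 25 uM, and those passing a threshold such as 30% inhibition were run in concentration-response to a maximum of 50 uM. Enzyme activity was measured after 1 h by fluorescence following substrate/product mobility-shift separation.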
# [10] = target: human Beta-secretase (BACE), BACE1 (gene 23621) (UniProt P56817); test: NVS_ENZ_hBACE: NovaScreen (NVS) Enzymatic Assay for human Beta-secretase (BACE) (AID 2283140; active means hit-call score of the fitted dose curve at least 0.9, where 1 is the maximum;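 further: hits are inhibitors that reduce fluorescent substrate signal versus DMSO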)
# Procedure, shortened: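 Fluorescence intensity read-out of protease activity defines this endpoint; signal loss relative to DMSO baseline marks inhibition. Recombinant enzyme from SF9 cells, cell-free format, 1 h exposure. Single-concentration duplicate screen (25 uM) precedes concentration-series follow-up.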
# [11] = target: human CYP2C9, CYP2C9 (gene 1559) (UniProt P11712); test: NVS_ADME_hCYP2C9: NovaScreen (NVS) CYP450-related Enzyme Activity (ADME) Assay for human CYP2C9 (AID 2283108; active means hit-call score of the fitted dose curve at least 0.9, where 1 is the maximum)
# human CYP2C9, CYP2C9 (gene 1559), sequence (P11712 whole entry, looked up): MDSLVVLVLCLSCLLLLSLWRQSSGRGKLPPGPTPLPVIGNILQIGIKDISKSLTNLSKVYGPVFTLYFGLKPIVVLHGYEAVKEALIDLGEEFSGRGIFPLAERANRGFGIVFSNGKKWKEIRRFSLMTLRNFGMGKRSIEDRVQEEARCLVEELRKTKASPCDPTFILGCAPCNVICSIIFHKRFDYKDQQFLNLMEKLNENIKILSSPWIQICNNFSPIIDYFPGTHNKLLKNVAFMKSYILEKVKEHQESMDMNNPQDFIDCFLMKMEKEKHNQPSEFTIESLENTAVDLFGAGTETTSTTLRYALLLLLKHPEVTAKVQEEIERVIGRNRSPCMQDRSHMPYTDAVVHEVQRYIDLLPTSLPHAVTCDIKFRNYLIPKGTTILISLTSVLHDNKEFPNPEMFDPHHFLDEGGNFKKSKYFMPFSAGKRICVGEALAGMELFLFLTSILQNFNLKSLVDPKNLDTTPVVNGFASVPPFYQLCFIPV
# Procedure, shortened: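 Recombinant human CYP2C9 expressed in SF9 cells, fluorogenic substrate, fluorescence read 0.75 h after dosing. Chemicals first run in duplicate at 10 uM, with actives followed in concentration series; loss of signal versus acetonitrile baseline.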
# [12] = target: Cytochrome P450 2C19 (Homo sapiens) (UniProt P33261); test: NVS_ADME_hCYP2C19: NovaScreen (NVS) CYP450-related Enzyme Activity (ADME) Assay for human CYP2C19 (AID 2283113; active means hit-call score of the fitted dose curve at least 0.9, where 1 is the maximum;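 on AC50: potency for inhibition seen as loss of fluorescent signal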)
# Procedure, shortened: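 Fluorescence intensity was measured 1 hour after chemicals were added to insect-cell-derived recombinant CYP2C19 with fluorogenic substrate. Decreased signal versus acetonitrile control was taken as reduced enzyme activity; initial testing used 10 uM in duplicate.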
# [13] = target: human Caspase 5 (CASP5), CASP5 (gene 838) (UniProt P51878); test: NVS_ENZ_hCASP5: NovaScreen (NVS) Enzymatic Assay for human Caspase 5 (CASP5) (AID 2283137; active means hit-call score of the fitted dose curve at least 0.9, where 1 is the maximum)
# human Caspase 5 (CASP5), CASP5 (gene 838), sequence (P51878 whole entry, looked up): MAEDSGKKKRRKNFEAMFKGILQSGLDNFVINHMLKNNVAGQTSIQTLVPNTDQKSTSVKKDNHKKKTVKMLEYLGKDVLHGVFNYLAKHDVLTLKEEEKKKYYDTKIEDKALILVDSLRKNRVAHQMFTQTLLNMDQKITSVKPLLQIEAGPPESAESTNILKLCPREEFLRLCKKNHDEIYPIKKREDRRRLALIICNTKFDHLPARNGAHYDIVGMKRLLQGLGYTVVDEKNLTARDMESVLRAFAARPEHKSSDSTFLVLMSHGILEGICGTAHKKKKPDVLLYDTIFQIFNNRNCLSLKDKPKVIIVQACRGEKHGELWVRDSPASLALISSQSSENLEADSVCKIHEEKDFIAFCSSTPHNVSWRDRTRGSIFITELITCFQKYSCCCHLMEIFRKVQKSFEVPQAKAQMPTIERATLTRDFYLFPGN
# Procedure, shortened: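 Chemicals were first tested in duplicate at 25 uM against recombinant caspase 5 from E. coli. Activity was read by fluorescence intensity 2 hours after dosing. Those passing a preset inhibition threshold were retested in singleton concentration-response up to 50 uM.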
# [14] = target: human AKT serine/threonine Kinase 2 (AKT2), AKT2 (gene 208) (UniProt P31751); test: NVS_ENZ_hAKT2: NovaScreen (NVS) Enzymatic Assay for human AKT serine/threonine Kinase 2 (AKT2) (AID 2283141; active means hit-call score of the fitted dose curve at least 0.9, where 1 is the maximum)
# human AKT serine/threonine Kinase 2 (AKT2), AKT2 (gene 208), sequence (P31751 whole entry, looked up): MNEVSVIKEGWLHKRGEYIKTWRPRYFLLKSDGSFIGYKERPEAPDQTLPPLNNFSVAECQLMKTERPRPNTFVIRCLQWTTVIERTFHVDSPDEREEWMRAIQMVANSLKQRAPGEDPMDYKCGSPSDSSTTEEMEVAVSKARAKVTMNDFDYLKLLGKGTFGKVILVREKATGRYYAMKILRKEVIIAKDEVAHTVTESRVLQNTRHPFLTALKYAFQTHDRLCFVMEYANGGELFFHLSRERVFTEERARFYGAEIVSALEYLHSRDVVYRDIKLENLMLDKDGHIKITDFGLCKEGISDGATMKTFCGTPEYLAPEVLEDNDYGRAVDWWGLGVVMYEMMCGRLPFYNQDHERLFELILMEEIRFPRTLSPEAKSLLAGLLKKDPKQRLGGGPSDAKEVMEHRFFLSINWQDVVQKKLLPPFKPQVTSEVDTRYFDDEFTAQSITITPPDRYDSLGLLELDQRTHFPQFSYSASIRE
# Procedure, shortened: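 Cell-free fluorescence/electrophoretic mobility shift readout of recombinant human AKT2 activity, 1 h after chemical dosing. Duplicate primary screen at 25 uM, then singleton concentration-response up to 50 uM; loss of signal versus DMSO baseline.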
# [15] = target: human CYP19A1, CYP19A1 (gene 1588) (UniProt P11511); test: NVS_ADME_hCYP19A1: NovaScreen (NVS) CYP450-related Enzyme Activity (ADME) Assay for human CYP19A1 (AID 2283098; active means hit-call score of the fitted dose curve at least 0.9, where 1 is the maximum)
# human CYP19A1, CYP19A1 (gene 1588), sequence (P11511 whole entry, looked up): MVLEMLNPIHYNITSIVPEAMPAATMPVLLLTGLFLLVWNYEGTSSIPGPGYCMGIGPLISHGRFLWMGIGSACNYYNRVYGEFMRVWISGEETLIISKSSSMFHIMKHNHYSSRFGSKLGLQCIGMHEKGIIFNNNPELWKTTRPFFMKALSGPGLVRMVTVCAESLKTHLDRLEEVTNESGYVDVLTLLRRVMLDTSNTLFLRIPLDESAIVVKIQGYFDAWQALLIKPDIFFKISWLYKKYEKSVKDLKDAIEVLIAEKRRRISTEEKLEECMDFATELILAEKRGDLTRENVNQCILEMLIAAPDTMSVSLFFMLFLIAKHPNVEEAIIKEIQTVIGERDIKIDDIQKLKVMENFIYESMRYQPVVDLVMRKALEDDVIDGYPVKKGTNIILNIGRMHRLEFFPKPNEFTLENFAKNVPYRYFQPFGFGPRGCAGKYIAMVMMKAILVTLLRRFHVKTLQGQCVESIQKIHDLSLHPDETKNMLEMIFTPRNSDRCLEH
# Procedure, shortened: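 Fluorescence intensity read-out; activity taken as signal loss relative to acetonitrile vehicle. Extracted enzyme, specific substrate, no cells, 0.5 h exposure. Duplicate single-point screen at 10 uM, then concentration–response follow-up for actives.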
# Caspase-3 (Homo sapiens) = Caspase-3 (Homo sapiens) (UniProt P42574); test: NVS_ENZ_hCASP3: NovaScreen (NVS) Enzymatic Assay for human Caspase 3 (CASP3) (AID 2283139; active means hit-call score of the fitted dose curve at least 0.9, where 1 is the maximum)
# Caspase-3 (Homo sapiens), sequence (P42574 whole entry, looked up): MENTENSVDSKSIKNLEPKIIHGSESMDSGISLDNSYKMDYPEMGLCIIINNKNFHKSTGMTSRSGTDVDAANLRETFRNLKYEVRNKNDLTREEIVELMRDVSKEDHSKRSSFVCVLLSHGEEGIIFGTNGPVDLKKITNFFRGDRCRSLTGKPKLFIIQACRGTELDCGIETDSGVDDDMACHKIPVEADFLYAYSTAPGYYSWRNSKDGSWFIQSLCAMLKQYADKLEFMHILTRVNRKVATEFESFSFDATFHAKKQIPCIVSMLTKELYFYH
# Procedure, shortened: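 Single-concentration screening at 25 uM in duplicate, with concentration-response follow-up to a 50 uM maximum for chemicals passing the threshold. Caspase-3 (human, E. coli-expressed) activity was read as substrate fluorescence after 1 h, with loss of signal relative to DMSO.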
# [16] = target: human CYP2D6, CYP2D6 (gene 1565) (UniProt P10635); test: NVS_ADME_hCYP2D6: NovaScreen (NVS) CYP450-related Enzyme Activity (ADME) Assay for human CYP2D6 (AID 2283107; active means hit-call score of the fitted dose curve at least 0.9, where 1 is the maximum)
# human CYP2D6, CYP2D6 (gene 1565), sequence (P10635 whole entry, looked up): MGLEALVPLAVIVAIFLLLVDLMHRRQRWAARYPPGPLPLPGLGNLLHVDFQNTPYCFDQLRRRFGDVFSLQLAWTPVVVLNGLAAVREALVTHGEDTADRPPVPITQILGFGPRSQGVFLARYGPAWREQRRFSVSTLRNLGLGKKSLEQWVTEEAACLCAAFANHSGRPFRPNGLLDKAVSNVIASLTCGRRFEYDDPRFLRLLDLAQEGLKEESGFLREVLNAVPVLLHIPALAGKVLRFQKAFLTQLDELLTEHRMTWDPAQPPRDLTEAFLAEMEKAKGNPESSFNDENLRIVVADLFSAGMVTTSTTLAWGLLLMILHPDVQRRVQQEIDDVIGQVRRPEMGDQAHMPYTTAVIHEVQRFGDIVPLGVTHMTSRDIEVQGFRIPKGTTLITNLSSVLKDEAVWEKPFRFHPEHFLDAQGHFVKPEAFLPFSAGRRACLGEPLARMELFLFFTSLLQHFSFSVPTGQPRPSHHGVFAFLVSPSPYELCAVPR
# Procedure, shortened: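 Insect-cell recombinant enzyme + fluorogenic substrate, cell-free; 1 h incubation; fluorescence intensity readout. Acetonitrile = neg. ctrl/baseline. Single-point 10 uM, duplicate; follow-up concentration series.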
# [17] = target: human CYP1A1, CYP1A1 (gene 1543) (UniProt P04798); test: NVS_ADME_hCYP1A1: NovaScreen (NVS) CYP450-related Enzyme Activity (ADME) Assay for human CYP1A1 (AID 2283100; active means hit-call score of the fitted dose curve at least 0.9, where 1 is the maximum)
# Procedure, shortened: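 Recombinant hCYP1A1 + fluorogenic substrate, cell-free; 1 h; fluorescence read. Single-point 10 uM (duplicate) → concentration series, max 20 uM. Acetonitrile negative control.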
# [18] = target: Cytochrome P450 3A4 (Homo sapiens) (UniProt P08684); test: NVS_ADME_hCYP3A4: NovaScreen (NVS) CYP450-related Enzyme Activity (ADME) Assay for human CYP3A4 (AID 2283110; active means hit-call score of the fitted dose curve at least 0.9, where 1 is the maximum)
# Procedure, shortened: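 Recombinant CYP3A4 from insect cells, fluorescence enzyme read-out, 0.33 h after chemical addition. Acetonitrile = negative control/baseline. Primary HTS: 10 uM in duplicate; actives re-tested in concentration series.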
# [19] = target: human Acid Phosphatase 1 (ACP1), ACP1 (gene 52) (UniProt P24666); test: NVS_ENZ_hACP1: NovaScreen (NVS) Enzymatic Assay for human Acid Phosphatase 1 (ACP1) (AID 2283136; active means hit-call score of the fitted dose curve at least 0.9, where 1 is the maximum)
# human Acid Phosphatase 1 (ACP1), ACP1 (gene 52), sequence (P24666 whole entry, looked up): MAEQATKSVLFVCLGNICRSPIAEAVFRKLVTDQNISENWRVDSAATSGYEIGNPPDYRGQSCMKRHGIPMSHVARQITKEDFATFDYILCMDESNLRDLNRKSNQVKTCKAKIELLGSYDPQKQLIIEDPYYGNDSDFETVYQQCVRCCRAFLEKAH
# Procedure, shortened: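 Cell-free fluorescence read-out of phosphatase activity, substrate and product separated by mobility shift, taken 1.5 h after compound addition; protein produced in Sf9. Single 25 uM duplicate screen, followed by concentration series for actives, scored as signal loss relative to DMSO.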
structure (smiles),measurement,setting,value
Cc1nc(C)nc(N2C[C@@H](C)N(c3ccnc([C@@H](C)O)n3)[C@@H](C)C2)n1,outcome,[1],inactive
same,outcome,[2],inactive
same,outcome,[3],inactive
same,outcome,[4],inactive
same,outcome,[5],inactive
CCNc1cccc(C)c1,outcome,[1],inactive
same,outcome,[2],inactive
same,outcome,[3],inactive
same,outcome,[4],inactive
same,outcome,[5],inactive
Nc1ccc2c(c1)C(=O)c1ccccc1C2=O,outcome,[1],inactive
same,outcome,[2],inactive
same,outcome,[3],inactive
same,outcome,[4],inactive
same,outcome,[5],inactive
same,outcome,[6],inactive
same,outcome,[7],inactive
same,AC50,[8],4.65 µM (active)
same,outcome,[9],inactive
same,AC50,[10],2.16 µM (active)
CC1=C(/C=C/C(C)=C/C=C/C(C)=C/CO)C(C)(C)CCC1,outcome,[1],inactive
same,outcome,[2],inactive
same,outcome,[3],inactive
same,AC50,[4],26.1 µM (active)
same,outcome,[5],inactive
same,outcome,[6],inactive
same,AC50,[11],18.2 µM (active)
same,outcome,[12],inactive
same,AC50,[13],39.9 µM (active)
same,outcome,[9],inactive
same,outcome,[14],inactive
NS(=O)(=O)c1cc2c(cc1Cl)NCNS2(=O)=O,outcome,[1],inactive
same,outcome,[2],inactive
same,outcome,[3],inactive
same,outcome,[4],inactive
same,outcome,[5],inactive
Cc1nc(-c2ccc3c(c2)CCN(CCC2CCC(NC(=O)/C=C/c4ccc(F)cc4)CC2)CC3)no1 (configuration not stated),outcome,[1],inactive
same,outcome,[2],inactive
same,outcome,[3],inactive
same,outcome,[4],inactive
same,outcome,[5],inactive
same,outcome,[15],inactive
same,outcome,Caspase-3 (Homo sapiens),inactive
CC=Cc1ccc(O)c(OC)c1,outcome,[1],inactive
same,outcome,[2],inactive
same,outcome,[3],inactive
same,outcome,[4],inactive
same,outcome,[5],inactive
same,outcome,[7],inactive
same,outcome,[11],inactive
COC(=O)c1ccc(O)cc1,outcome,[1],inactive
same,outcome,[2],inactive
same,outcome,[3],inactive
same,outcome,[4],inactive
same,outcome,[5],inactive
C1CCC(SSC2CCCCC2)CC1,outcome,[1],inactive
same,AC50,[2],16.1 µM (active)
same,outcome,[3],inactive
same,AC50,[4],15 µM (active)
same,outcome,[5],inactive
CC1(C)CC(N=C=O)CC(C)(CN=C=O)C1 (configuration not stated),outcome,[1],inactive
same,outcome,[2],inactive
same,outcome,[3],inactive
same,outcome,[4],inactive
same,outcome,[5],inactive
same,outcome,[8],inactive
same,outcome,[13],inactive
same,AC50,[14],6.21 µM (active)
Oc1ccc2c(c1)OC[C@@H](N1CCC(O)(c3ccc(F)cc3)CC1)[C@H]2O,outcome,[1],inactive
same,outcome,[2],inactive
same,outcome,[3],inactive
same,outcome,[4],inactive
same,outcome,[5],inactive
same,AC50,[7],6.22 µM (active)
same,outcome,[8],inactive
same,outcome,[16],inactive
same,AC50,[12],7.71 µM (active)
Cc1c(C(=O)O)c(O)cc2c1C(=O)c1c(O)c([C@@H]3O[C@H](CO)[C@@H](O)[C@H](O)[C@H]3O)c(O)c(O)c1C2=O,outcome,[1],inactive
same,outcome,[2],inactive
same,outcome,[3],inactive
same,outcome,[4],inactive
same,outcome,[5],inactive
same,outcome,[15],inactive
same,outcome,[12],inactive
same,outcome,[13],inactive
COc1ccc(S(=O)(=O)N2C(=O)[C@@](c3ccccc3OC)(N3C[C@H](O)C[C@H]3C(=O)N(C)C)c3cc(Cl)ccc32)c(OC)c1,outcome,[1],inactive
same,outcome,[2],inactive
same,AC50,[3],20 µM (active)
same,AC50,[4],29.4 µM (active)
same,AC50,[5],29.7 µM (active)
same,outcome,[17],inactive
same,AC50,[18],4.57 µM (active)
same,AC50,[12],6.95 µM (active)
Cc1ccc(C(C)C)c(O)c1,outcome,[1],inactive
same,outcome,[2],inactive
same,outcome,[3],inactive
same,outcome,[4],inactive
same,outcome,[5],inactive
O=C(O)Cc1ccccc1Nc1c(Cl)cccc1Cl,outcome,[1],inactive
same,outcome,[2],inactive
same,outcome,[3],inactive
same,AC50,[4],15.6 µM (active)
same,outcome,[5],inactive
same,outcome,[8],inactive
same,outcome,[16],inactive
same,outcome,[19],inactive
Oc1ccc2ccccc2c1N=Nc1ccccc1,outcome,[1],inactive
same,outcome,[2],inactive
same,outcome,[3],inactive
same,AC50,[4],12.2 µM (active)
same,outcome,[5],inactive
CN1CCCC1=O,outcome,[1],inactive
same,outcome,[2],inactive
same,outcome,[3],inactive
same,outcome,[4],inactive
same,outcome,[5],inactive
CC(C)c1ccc(C(=O)N=C(N)N)cc1S(C)(=O)=O,outcome,[1],inactive
same,outcome,[2],inactive
same,outcome,[3],inactive
same,outcome,[4],inactive
same,outcome,[5],inactive
COc1cc(C=O)ccc1O,outcome,[1],inactive
same,outcome,[2],inactive
same,outcome,[3],inactive
same,outcome,[4],inactive
same,outcome,[5],inactive
Cc1ccc(C)c(O)c1C,outcome,[1],inactive
same,outcome,[2],inactive
same,outcome,[3],inactive
same,outcome,[4],inactive
same,outcome,[5],inactive
same,outcome,[6],inactive
